In the library only some 4.7% were active in any assay of this set; here they are far more common.
KLK7 zymogen act: activators of human kallikrein-7 zymogen; P49862; purified proKLK7, EDANS-DABCYL substrate fluorescence; 100% is mature enzyme control, 0% vehicle; activation, % at 7 µM; 370,000 tested, 0.9% active; AID 652039;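 active = activation above the mean of all tested compounds plus 3 SD, computed per campaign excluding outliers beyond control limits, cut at about 13% in these data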
MPTP inh: inhibitors of mitochondrial permeability transition pore | inhibition, % at 10 µM | isolated mouse mitochondria, Ca2+ swelling absorbance, 30 min | 360,000 tested, 1.4% active;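 active = inhibition of 50% or more, scaled per plate between neutral and stimulator controls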
rCAG binder-1: binds r(CAG) RNA repeats | r(CAG) RNA repeat, TO-PRO-1 dye displacement fluorescence | inhibition, % at 3 µM | 370,000 tested, 1.3% active;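 active = inhibition above the plate cutoff, the mean of all test compounds on that plate plus 3 SD, cut at about 35% in these data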;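 also: higher means more dye released from RNA so lower well fluorescence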
DSG3 Ab inh: human desmoglein-3 autoantibody binding inhibition | AID 588358 | binding (percent of control), % at 10 µM | 310,000 tested, 0.48% active | DSG3-coupled beads, scFv-anti-DSG3-GFP binding, flow cytometry; stronger effect = lower value | P32926;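 active = binding more than 3 SD below its plate's average and above zero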;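 also: hits lower antibody fragment binding to DSG3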
ADAM17 inh: inhibits human ADAM17 | inhibition, % at 6.95 µM | P78536 | recombinant ADAM17, EDANS/DABCYL FRET peptide cleavage | AID 720648 | 370,000 tested, 0.83% active;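 active = inhibition above the mean of compounds lying between control limits plus 3 SD, set per campaign, cut at about 8.5% in these data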
Target sequence (P78536 215-824 limits assumed): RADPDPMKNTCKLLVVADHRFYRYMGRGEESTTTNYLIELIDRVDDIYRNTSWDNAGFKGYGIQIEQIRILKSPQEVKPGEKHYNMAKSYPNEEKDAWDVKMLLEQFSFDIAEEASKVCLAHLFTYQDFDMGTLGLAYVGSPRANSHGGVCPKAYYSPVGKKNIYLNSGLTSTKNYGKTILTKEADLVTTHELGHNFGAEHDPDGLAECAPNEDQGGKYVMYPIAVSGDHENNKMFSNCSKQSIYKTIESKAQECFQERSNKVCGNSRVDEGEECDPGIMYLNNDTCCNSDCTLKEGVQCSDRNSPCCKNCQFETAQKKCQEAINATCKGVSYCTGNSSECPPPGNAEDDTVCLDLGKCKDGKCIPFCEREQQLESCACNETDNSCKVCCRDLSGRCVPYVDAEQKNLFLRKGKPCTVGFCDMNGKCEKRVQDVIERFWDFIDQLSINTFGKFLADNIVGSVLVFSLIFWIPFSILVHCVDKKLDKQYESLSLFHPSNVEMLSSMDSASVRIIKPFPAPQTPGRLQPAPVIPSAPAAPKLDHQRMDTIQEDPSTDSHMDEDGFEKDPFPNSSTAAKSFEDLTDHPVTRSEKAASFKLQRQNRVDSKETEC
ADAM10 inh: inhibitors of human ADAM10 | inhibition, % at 7 µM | 370,000 tested, 0.62% active | O14672 | recombinant ADAM10, EDANS/DABCYL FRET peptide cleavage, 3 h | AID 720582;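 active = inhibition above a per-campaign cutoff equal to the mean of compounds falling between control-based bounds plus 3 SD, cut at about 20% in these data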
rCAG bind conf: r(CAG) RNA repeat binding, confirmation | shares compounds with rCAG binder-1 | TO-PRO-1 dye displacement fluorescence | inhibition, % at 3 µM | 4,300 tested, 70% active;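 active = inhibition above a per-plate cutoff, the mean inhibition of sample wells plus 3 SD, cut at about 35% in these data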;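 also: loss of TO-PRO-1 fluorescence as compound displaces dye from 1x1 AA loop RNA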
dCAG dye counter: counter-screen for rCAG RNA binders: DNA CAG dye complex inhibitors | shares compounds with rCAG binder-1 | d(CAG) DNA oligo TO-PRO-1 dye displacement, fluorescence | inhibition, % at 3 µM | 4,300 tested, 94% active | AID 652068;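 active = inhibition above its plate's cutoff, the mean test-well inhibition plus 3 SD, cut at about 4.8% in these data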;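 also: hits displace the dye from DNA and so lower well fluorescence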
DNA CAG DR: DNA CAG dye complex inhibition, dose response counter-screen; IC50, µM; shares compounds with rCAG binder-1; DNA CAG/GTC duplex TO-PRO-1 dye displacement fluorescence; 250 tested, 20% active; AID 686960; in the data active = IC50 below about 10 µM
dCAG TOPRO ctr: counter-screen for rCAG binders: DNA CAG TO-PRO-1 complex inhibitors, late stage. shares compounds with rCAG binder-1. d(CAG) DNA duplex TO-PRO-1 dye displacement, fluorescence. IC50, µM. 30 tested, 80% active. AID 720649
rCAG binder-2: binds r(CAG) RNA repeats in late stage dose response | AID 720651 | IC50, µM | 30 tested, 100% active | shares compounds with rCAG binder-1 | r(CAG) RNA TO-PRO-1 dye displacement, fluorescence
A number is an active result; 0 = inactive; - = not tested or not shown. Unless noted, no rule for the calls is given here.

SMILES	KLK7 zymogen act	MPTP inh	rCAG binder-1	DSG3 Ab inh	ADAM17 inh	ADAM10 inh	rCAG bind conf	dCAG dye counter	others
CCCC[C@@H]1C=C(C(=O)O)[C@H](c2ccc3c(c2)OCO3)N1S(=O)(=O)c1ccc(C)cc1	0	0	45	0	0	0	39	11
Cc1cccc(S(=O)(=O)NC(=O)C2(C)CCN2C(=O)C2(c3ccc(Cl)cc3)CCC2)c1 (centres undefined)	0	0	42	-	0	0	42	11
Cc1ccc(-n2c(O)c(/C=N/NC(=O)C3COc4ccccc4O3)c3ccccc3c2=O)cc1 (centres undefined)	0	0	82	0	0	0	75	38
COc1ccccc1Cc1c(-c2cccc(Br)c2)nc2ccc(Br)cn12	0	0	54	-	0	0	0	7.3
CCOC(=O)N(C)[C@H]1C[C@H]2c3[nH]c4c(-c5ccccc5)cccc4c3CCN2C(=O)[C@H]1[C@H](C)O	0	-	0	-	0	0	-	-
COC(=O)C1=C(C)N(Cc2ccccc2C(F)(F)F)C(=NCc2ccccc2C(F)(F)F)NC1c1cccc(F)c1 (centres undefined)	0	-	0	-	0	0	-	-
CCC(Sc1nc2ccsc2c(=O)n1Cc1ccc(C(=O)O)cc1)C(=O)Nc1ccc(Cl)cc1 (centres undefined)	0	0	72	0	0	0	70	34	DNA CAG DR=0
CN(CC(=O)Nc1ccc(F)c(F)c1F)C(=O)C1CCN(C(=O)Nc2ccccc2)CC1	0	0	0	0	0	0	-	-
O=C(CN(CC1CCCO1)C(=O)CCC(=O)Nc1nccs1)NCC1CCCO1 (centres undefined)	0	0	0	-	0	0	-	-
O=C(O)c1cc(S(=O)(=O)N(Cc2ccccc2)c2ccc(Cl)cc2)ccc1Cl	0	0	54	0	0	0	43	9.8
Cn1c2ccccc2c2cc(/C=C(\NC(=O)c3ccccc3)C(=O)O)ccc21	0	0	37	0	0	0	0	8.0
CC1CC(C)CN(C(=O)CCNC(=O)c2ccccc2Cl)C1 (centres undefined)	0	0	0	0	0	0	-	-
COc1cc(NC(=O)C2CCN(S(=O)(=O)c3ccc4[nH]c(=O)oc4c3)CC2)cc(OC)c1	0	0	36	0	0	0	0	9.2
COC(=O)/C(=C\c1ccc2c(c1)c1ccccc1n2C)NC(=O)c1ccccc1	0	0	0	0	0	0	-	-
O=C(COC(=O)C1=COCCO1)NC1CCCCC1	0	0	0	0	0	0	-	-
Cc1cccc2sc(NNC(=O)c3ccc(S(=O)(=O)N4CCCC(C)C4)cc3)nc12 (centres undefined)	0	0	53	0	0	0	45	19
CCc1nnc(NS(=O)(=O)c2ccc(NC(=O)COc3ccc(Cl)c(C)c3)cc2)s1	0	0	78	0	0	0	70	32	DNA CAG DR=0;dCAG TOPRO ctr=3.5;rCAG binder-2=1.3
CSc1ncc(Cl)c(C(=O)Nc2nnc(SC/C=C/c3ccccc3)s2)n1	0	0	66	0	0	0	67	20
Cc1cc(C)c(NS(=O)(=O)c2ccccc2)c(C)c1NS(=O)(=O)c1ccccc1	0	0	0	0	0	0	-	-
C[C@@H]1[C@H](O)[C@@H](C)/C=C/C=C/C=C/C=C/C=C/C=C/C=C/[C@H](OC2O[C@H](C)[C@@H](O)[C@H](N)[C@@H]2O)C[C@@H]2O[C@](O)(C[C@@H](O)C[C@@H](O)[C@H](O)CC[C@@H](O)C[C@@H](O)CC(=O)O[C@H]1C)C[C@H](O)[C@H]2C(=O)O (some centres undefined)	0	-	41	-	0	0	44	14	DNA CAG DR=0
CCc1ccc([C@H]2C(C(=O)O)=C[C@@H](C(C)(C)C)N2S(=O)(=O)c2ccc(C)cc2)cc1	0	0	52	0	0	0	49	18
COc1ccc(CCN2CC(C(=O)Nc3cc(S(C)(=O)=O)ccc3Cl)CC2=O)cc1OC (centres undefined)	0	0	0	0	0	0	-	-
CC1(C)OC(=O)C2=C(CC(CCc3ccccc3)OC2c2ccc(Cl)c(Cl)c2)O1 (centres undefined)	0	-	0	-	0	0	-	-
CCc1nnc(NS(=O)(=O)c2ccc(N/C=C\C(=O)c3cccc4ccccc34)cc2)s1	0	0	81	0	0	0	82	54
O=C(CCN1CCOCC1)Nc1cc(C(=O)Nc2ccc(Cl)cc2)ccc1N1CC2CC(C1)c1cccc(=O)n1C2 (centres undefined)	0	0	0	-	0	0	-	-
SMILES	KLK7 zymogen act	MPTP inh	rCAG binder-1	DSG3 Ab inh	ADAM17 inh	ADAM10 inh	rCAG bind conf	dCAG dye counter	others
O=C1/C(=C/c2ccco2)SC(=S)N1CC1CCCO1 (centres undefined)	0	0	46	0	0	0	0	8.6
CC1(C(=O)NCc2ccccc2Br)CCN1C(=O)Cc1ccc(-c2ccccc2)cc1 (centres undefined)	0	0	0	-	0	0	-	-
O=C(CCc1ccccc1-c1ccccc1CCNC(=O)c1cccc(F)c1)NCc1ccccc1	0	-	0	-	0	0	-	-
C[C@@H]1CN([C@H](C)CO)C(=O)c2cc(Br)cnc2O[C@H]1CN(C)Cc1ccccc1F	0	-	0	-	0	0	-	-
Cc1cc(NS(=O)(=O)c2ccc(NC(=O)C(c3ccccc3)c3ccccc3)cc2)no1	0	0	59	0	0	0	47	18
COC(=O)C1=C(C)N(Cc2ccccc2C(F)(F)F)C(=NCc2ccc(OC)cc2)NC1CCc1ccccc1 (centres undefined)	0	-	0	-	0	0	-	-
O=C(CC1S/C(=N/N=C/c2c[nH]c3ccccc23)NC1=O)Nc1ccccc1 (centres undefined)	0	0	60	0	0	0	45	15
CN(C)S(=O)(=O)c1ccc(NC(=O)CSc2ncnc3ccccc23)cc1	0	0	0	0	0	0	-	-
Cc1ccc2c(c1)-c1c(cnn1CC(=O)NCCc1cccc(F)c1)CO2	0	-	0	-	0	0	-	-
O=C(O)CSc1c2c(nc3cc(C(=O)Nc4cccc(C(F)(F)F)c4)ccc13)CCC2	0	0	72	-	0	0	57	21
COc1ccc(Br)cc1/C=c1\sc2nc(-c3ccco3)nn2c1=O	0	0	46	0	0	0	42	21
NC(=O)C1CCCN1S(=O)(=O)c1ccc2ccccc2c1 (centres undefined)	0	0	0	0	0	0	-	-
CCCOc1ccc(C(=O)Nc2ccc(S(=O)(=O)Nc3onc(C)c3C)cc2)cc1	0	0	49	0	0	0	0	5.2
CSc1ccc(S(=O)(=O)Nc2ccc(S(=O)(=O)Nc3ccc(C)cc3)cc2)cc1	0	0	0	0	0	0	-	-
O=C(COc1ccc2c(-c3ccccc3)cc(=O)oc2c1)NCc1ccccn1	0	0	0	0	0	0	-	-
CCOC(=O)CSc1nc(C2CC2)cc(-c2ccc(Cl)cc2)c1C#N	0	0	0	0	0	0	-	-
Cc1ccc(Cc2c(-c3ccc(C)cc3)nc3c(C)cc(Br)cn23)cc1	0	0	41	-	0	0	0	6.3
CN1CCCC1CCNc1ccc2oc3ccccc3c(=O)c2c1 (centres undefined)	0	-	0	-	0	0	-	-
